Hit rate of the full screen: of about 52,000 compounds, about 1,700 (3.3%) were called active. Cut-off read from the data, not from the text of the source: active = survival mostly below about 52% (no sharp cut-off); inactive = mostly above about 56%. Only a selection was taken, and actives are over-represented in it overall.
test system: Wild type; test: S. aureus survival, RN4220 and DeltatarO strains – OD600, teichoic acid synthesis inhibitors, primary screen (AID 463173); conditions: S. aureus RN4220 wild type/DeltatarO growth, OD600, 18 h, hits give low values, screened at 18.75 µg/mL (by protocol)

Row | SMILES | survival
1 | O=c1cc(-c2ccccc2)nc(SCc2nc(-c3cccc(C(F)(F)F)c3)no2)[nH]1 | 83% (inactive)
2 | Cc1nn(C)c2c1c(-c1ccccc1)cc(=O)n2CC(=O)NC(C)C | 70% (inactive)
3 | CCc1nn2c(=O)cc(COC(=O)C3CCCCC3)nc2s1 | 72% (inactive)
4 | CCCCc1ccc(Nc2ncnc3c2cnn3-c2ccc(C)cc2)cc1 | -1% (active)
5 | Cc1[nH]c2ccccc2c1SCCNC(=O)c1ccc(F)cc1 | 64% (inactive)
6 | CCC(C)Sc1oc(-c2ccco2)nc1S(=O)(=O)c1ccc(C)cc1 (stereo not given) | -12% (active)
7 | Cc1nn(-c2ccccc2)c2sc(C(=O)Nc3ccc(Cl)cc3Cl)cc12 | 72% (inactive)
8 | COc1cc(CNCCSc2nnnn2C)ccc1OCc1c(F)cccc1Cl | 73% (inactive)
9 | Cc1cc(C(=O)N2CCN(c3cccc(C)c3C)CC2)c2c(C)nn(-c3ccccc3)c2n1 | 121% (inactive)
10 | COc1ccc(CCNC(=O)CCc2c(C)c3cc4c(C)coc4cc3oc2=O)cc1 | 90% (inactive)
11 | COc1ccc(-c2nnc(SCc3cccc(Cl)c3)o2)cc1 | 13% (active)
12 | CCOC(=O)c1cnc2ccc(C(=O)OC)cc2c1Nc1ccccc1CC | -1% (active)
13 | Cc1cc(C)n2c(SCC(=O)N(C)C3CCCCC3)nnc2n1 | 101% (inactive)
14 | COc1ccc(N2CCN(c3ccc(-c4nc(-c5cccc(C)c5)no4)cc3[N+](=O)[O-])CC2)cc1 | 89% (inactive)
15 | COC(=O)c1cc2oc3ccccc3c2n1Cc1ccccc1Cl | 60% (inactive)
16 | CC(=O)Oc1cn(C(C)=O)c2ccccc12 | 84% (inactive)
17 | CCCCOc1ccc(CN2C(=O)C(=O)c3cc(Br)cc(C)c32)cc1OC | 59% (inactive)
18 | O=C(c1ccccc1)N1CCc2cc(CNS(=O)(=O)c3ccc(Cl)s3)ccc21 | 66% (inactive)
19 | COCCNC(=O)CN1C(=O)CCn2nc(-c3cn(C)c4ccccc34)cc21 | 64% (inactive)
20 | CSc1ccc(CCNC(=O)CCc2c(C)nc3cc(-c4ccccc4)nn3c2C)cc1 | 86% (inactive)
21 | CCCCn1c(SCc2ccccc2C)nc2ccsc2c1=O | 136% (inactive)
22 | CCOC(=O)c1c(NC(=O)CCCOc2ccc(C)cc2)sc2c1CCC(C)C2 (stereo not given) | 2% (active)
23 | Cc1ccc(NC(=O)N2CC3CCCN3c3ccccc32)cc1C (stereo not given) | -2% (active)
24 | C=CCn1c(C(=O)OCC)cc2oc(C)cc21 | 111% (inactive)

Row | SMILES | survival
25 | CC1CCN(C(=O)CS(=O)(=O)Cc2ccccc2)CC1 | 102% (inactive)
26 | CCN(C(=O)CSc1nc(-c2ccccc2)no1)c1cccc(C)c1 | -2% (active)
27 | COC(=O)CCN(c1ccccc1)S(=O)(=O)c1cc(-c2cc(C)no2)ccc1OC | 90% (inactive)
28 | COc1ccccc1CNc1nc2ccccc2c2nc(-c3cccc(C)c3)nn12 | 9% (active)
29 | CSc1nc2ccc(S(=O)(=O)N3CCCCC3)cc2s1 | 105% (inactive)
30 | CSc1ccc(-c2nc3ncccn3c2Nc2ccc(C)c(C)c2)cc1 | 60% (inactive)
31 | O=C(c1cccs1)c1cn(CCOc2ccccc2F)c2ccccc12 | 75% (inactive)
32 | O=C(NCc1ccccc1Cl)C1CCCN(c2ncnc3onc(-c4ccc(F)cc4)c23)C1 (stereo not given) | 65% (inactive)
33 | Cc1ccc(N(C)S(=O)(=O)c2c(-c3ccccc3)csc2C(=O)O)cc1 | 61% (inactive)
34 | O=C(CSc1nnc(NC(=O)C2CC2)s1)Nc1ccccc1F | 108% (inactive)
35 | COc1cccc(-c2ccc3c(N)c(C(=O)c4ccc(Cl)cc4)sc3n2)c1 | 39% (inactive)
36 | CCc1nnc(SC(CC)C(=O)NCCOC)c2cc3occc3n12 (stereo not given) | 105% (inactive)
37 | COc1ccc(N(Cc2cccs2)C(=O)COc2cccc(C)c2C)cc1 | 12% (active)
38 | COc1cc2ccccc2cc1C(=O)Nc1ccc2oc(-c3cccc(Cl)c3Cl)nc2c1 | 71% (inactive)
39 | COc1ccc(CNC(=O)c2cc3c(=O)n(Cc4cccs4)ccc3nc2C)cc1 | 10% (active)
40 | COc1ccc(CCNC(=O)CSc2nc(-c3ccc(F)cc3)cc(C(F)(F)F)n2)cc1OC | 97% (inactive)
41 | CCCCOc1ccc(CNC(=O)c2ccc3c(c2)N(C)C(=O)C2CCCCN32)cc1 (stereo not given) | 88% (inactive)
42 | CN(Cc1ccccc1)c1ccc(-c2nc(-c3ccccn3)no2)cc1[N+](=O)[O-] | 67% (inactive)
43 | Cc1ccc(NC(=O)CCc2c(C)nc3nc(C)nn3c2C)c(Cl)c1 | 70% (inactive)
44 | CCOC(=O)c1c(NC(=O)CS(=O)(=O)c2ccc(C)cc2)sc2c1CCC(C)C2 (stereo not given) | 73% (inactive)
45 | COC(=O)c1c(NC(=O)Cc2coc3cc(C)ccc23)sc2c1CCC2 | 106% (inactive)
46 | CCOC(=O)C1CCCN(c2ncnc3c2nnn3C)C1 (stereo not given) | 121% (inactive)
47 | CCOC(=O)C1CCN(c2c(C(=O)c3ccc(OCC)cc3)cnc3ccc(OC)cc23)CC1 | 0% (active)
48 | Fc1ccc(CNc2nc(-c3ccccc3)cc(C(F)(F)F)n2)cc1 | -3% (active)

Row | SMILES | survival
49 | CCOC(=O)c1ccc(N2C(=O)c3n[nH]c(C)c3C2c2cccc(Br)c2)cc1 (stereo not given) | 3% (active)
50 | S=c1nc(CNc2ccccc2)[nH][nH]1 | 95% (inactive)
51 | CCOc1ccc(CCNC(=O)C2CCN(c3ncnc4c3nc3n4CCCCC3)CC2)cc1 | 119% (inactive)
52 | Cc1cccc(Cc2c(C)nc3c(-c4ccccc4)c(C)[nH]n3c2=O)c1 | 4% (active)
53 | Cc1sc2nc(CN(CCc3ccccc3)C(=O)c3ccco3)[nH]c(=O)c2c1C | 100% (inactive)
54 | CCC(C)(C)NC(=O)C1CCN(S(=O)(=O)c2ccc3c(c2)CCCN3C(C)=O)CC1 | 71% (inactive)
55 | CNC(=O)C1CCN(S(=O)(=O)c2ccccc2)CC1 | 109% (inactive)
56 | COc1ccc(Cn2ccc3nc(C)c(C(=O)Nc4ccc(OC(F)(F)F)cc4)cc3c2=O)cc1 | 90% (inactive)
57 | CCOc1ccc(Nc2c(S(=O)(=O)c3ccccc3)cnc3ccccc23)cc1 | 38% (inactive)
58 | CCOc1cccc(C2c3c(oc4cc(C)c(C)cc4c3=O)C(=O)N2c2nc(C)c(C)s2)c1 (stereo not given) | 71% (inactive)
59 | COC(=O)CCN(C(=O)C1CCN(S(=O)(=O)c2c(C)noc2/C=C/c2ccccc2F)CC1)c1ccccc1 | 126% (inactive)
60 | CCc1ccc(NC(=O)C(CC)n2c(=O)c(C(F)(F)F)nc3ccccc32)cc1 (stereo not given) | 81% (inactive)
61 | Cc1ccc(S(=O)(=O)NCC(c2ccc(N(C)C)cc2)N2CCc3ccccc32)cc1C (stereo not given) | 129% (inactive)
62 | COCCNC(=O)c1ccc2c(=O)n(CCc3ccccc3)c(SCC(=O)CC(=O)OC)nc2c1 | 78% (inactive)
63 | Cc1cc([N+](=O)[O-])ccc1NC(c1nnc(-c2ccccc2)o1)c1ccccc1F (stereo not given) | 99% (inactive)
64 | O=C(NCCc1ccccc1)c1ccc2c(c1)N(Cc1ccc(F)cc1)C(=O)CS2 | 88% (inactive)
65 | CC(C)(C)OC(=O)N1CCC(c2nnc(SCc3ccccc3)o2)CC1 | 83% (inactive)
66 | CCc1ccc(NC(=O)C2CCN(c3nn4cc(-c5ccc(OC)cc5)nc4s3)CC2)cc1 | 71% (inactive)
67 | O=C(NCc1cccc(Cl)c1)c1cnc(N2CCCCC2)c2ccccc12 | 89% (inactive)
68 | COC(=O)c1c(NC(=O)COc2ccc(C(C)C)cc2)sc2c1CCCC2 | 51% (inactive)
69 | CCOC(=O)c1ccccc1Nc1cc(C)nc2nc(-c3ccco3)nn12 | 133% (inactive)
70 | CCCCN(C)C(=O)c1ccc2c(c1)N(Cc1cccc(Cl)c1)C(=O)c1ccccc1S2=O (stereo not given) | 124% (inactive)
71 | CC1CCN(C(=O)Cn2c(=O)oc3cc(S(=O)(=O)N4CCCCC4)ccc32)CC1 | 83% (inactive)
72 | Cc1ccc(CCNC(=O)CSCc2nc(-c3ccc(C)cc3)oc2C)cc1 | 27% (inactive)

Row | SMILES | survival
73 | CCOC(=O)c1cnc(N2CCN(c3cccc(C)c3C)CC2)c2ccccc12 | 85% (inactive)
74 | Cc1ccc(Nc2c(-c3ccccc3O)nc3cc(C)ccn23)cc1 | 73% (inactive)
75 | O=[N+]([O-])c1ccc(O)c(-c2ccnc3cc(-c4ccccc4)nn23)c1 | 29% (inactive)
76 | Cc1ccc(OCC(=O)Nc2ccc(S(=O)(=O)Nc3ncccn3)cc2)c(C(C)(C)C)c1 | 64% (inactive)
77 | CCN(CC)CCN(C(=O)c1ccco1)c1nc2ccc(Cl)cc2s1 | 87% (inactive)
78 | Cc1ccc(NC(=O)Nc2cn(C)c(=O)c3ccccc23)c(Cl)c1 | 69% (inactive)
79 | COc1cccc(NC(=O)CSc2cc(C)c3ccccc3n2)c1 | 73% (inactive)
80 | Cc1ccc(CCNC(=O)c2ccc(CS(=O)(=O)Cc3ccccc3F)o2)cc1 | 71% (inactive)
81 | Nc1nc2nc(-c3ccccc3)cc(=O)n2[nH]1 | 59% (inactive)
82 | COc1ccc(-c2nc(CCNC(=O)Cc3ccc(F)cc3)cs2)cc1 | 134% (inactive)
83 | COc1ccc2c(c1)CCc1c(C(=O)Nc3c(C)nn(Cc4ccc(Cl)cc4)c3C)noc1-2 | 64% (inactive)
84 | Cc1nc2c3ccccc3nc(NNC(=O)CCC(=O)N3CCN(c4ccccc4)CC3)n2n1 | 81% (inactive)
85 | Cc1ccccc1OCC(=O)Nc1ccc(-c2nc3ncccc3o2)cc1 | 69% (inactive)
86 | COc1ccc(OCc2nnc(-c3ccccc3)o2)cc1 | 106% (inactive)
87 | COc1cccc(CNC(=O)CCS(=O)(=O)c2ccc3c(c2)CC(C)N3C(=O)C2CC2)c1 (stereo not given) | -3% (active)
88 | COc1ccc(NC(=O)CSc2ncc3c(n2)-c2ccccc2N(Cc2ccc(C)cc2)S3(=O)=O)cc1Cl | 134% (inactive)
89 | O=S(=O)(Nc1ccc2oc3c(c2c1)CCCC3)c1cc(Cl)ccc1Cl | 46% (inactive)
90 | CN1CCN(C(=O)c2cnn(-c3ccc(F)cc3F)c2C2CCN(C(=O)OC(C)(C)C)CC2)CC1 | 87% (inactive)
91 | O=C(Nc1ccc2nc(SCCOc3ccccc3Cl)sc2c1)c1cccs1 | 72% (inactive)
92 | COc1ccc2c(Sc3ccccc3)c(C(=O)NCCCN3CCCCC3)[nH]c2c1 | 73% (inactive)
93 | COc1cc2c(cc1OC)n(CC(=O)c1ccc(C)cc1C)c(=O)n1nc(CCn3nc(C)cc3C)nc21 | 74% (inactive)
94 | Cc1cc(SCC(=O)Nc2nsc(-c3ccc(C(C)(C)C)cc3)n2)nc2ccccc12 | 7% (active)
95 | Cc1nn(-c2nc(-c3ccc(F)cc3)cc(C(F)(F)F)n2)c(C)c1Br | -2% (active)

Source: PubChem BioAssay AID463173 (ICCB-Longwood Screening Facility, Harvard Medical School, 2010)
